Screening results: PubChem BioAssay, National Center for Advancing Translational Sciences (NCATS)
Compounds with a hit are over-represented: about 2.6% of the library has one in this group of screens.
AmpC det inh: Promiscuous and Specific Inhibitors of AmpC Beta-Lactamase (assay with detergent) | Potency, µM (titrated, usually from 28.7 µM), for the others: at the top dose activity change, negative = inhibition | AID 584, 2007 | 71,000 compounds, 0.09% hits | purified AmpC, nitrocefin hydrolysis with detergent; active means well fitted curve in the direction sought with a large enough effect; inconclusive means small, poorly fitted or top-dose-only effect; further: on the % scale 0 is the no-effect control and ±100 the full control effect
Target sequence (P00811 whole entry, looked up): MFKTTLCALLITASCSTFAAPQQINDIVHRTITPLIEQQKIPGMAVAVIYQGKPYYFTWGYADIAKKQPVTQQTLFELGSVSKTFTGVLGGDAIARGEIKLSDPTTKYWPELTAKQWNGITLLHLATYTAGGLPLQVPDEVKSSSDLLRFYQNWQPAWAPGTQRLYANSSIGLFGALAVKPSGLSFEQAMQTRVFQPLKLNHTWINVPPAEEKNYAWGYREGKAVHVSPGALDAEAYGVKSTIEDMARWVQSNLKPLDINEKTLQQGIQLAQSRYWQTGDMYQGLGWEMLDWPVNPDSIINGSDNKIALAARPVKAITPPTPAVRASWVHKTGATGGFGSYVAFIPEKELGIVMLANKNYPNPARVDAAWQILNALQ
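E. coli AmpC (5.3 nM) in 20 mM phosphate pH 7.0 with 0.01% Triton X-100, preincubated 15 min RT with compound; nitrocefin (2 uL of 800 uM stock) hydrolysis followed by 480 nm absorbance every 20 s over 4 min.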
Anthrax LT inh: qHTS Assay for Anthrax Lethal Toxin Internalization. Cells, anthrax lethal toxin internalization, FRET ratio (460/530). Potency, µM (doses to about 40 µM), for inactives: at the top dose activity change, negative = inhibition, most hits filed as inhibitors. 70,000 compounds, 0.67% hits. AID 912, 2007; further: on the % scale 0 is the no-effect control and ±100 the full control effect; nearly all actives have a fitted effect of over 50% in size
Prx2 Sm inh: Schistosoma Mansoni Peroxiredoxins (Prx2); S. mansoni Prx2 activity coupled to TGR/GSH (TGR is thioredoxin glutathione reductase), NADPH fluorescence loss, qHTS; Potency, µM; 65,000 compounds, 0.07% hits
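Coupled assay in which S. mansoni TGR passes NADPH reducing equivalents via glutathione to Prx2, which reduces H2O2. Compounds were preincubated 15 min at room temperature with 25 nM TGR/50 nM Prx2 mix. Kinetic NADPH fluorescence loss (ex 365/em 450 nm) was monitored.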
AmpC inh no det: Promiscuous and Specific Inhibitors of AmpC Beta-Lactamase (assay without detergent); 71,000 compounds, 1.8% hits; AmpC nitrocefin hydrolysis, absorbance 480 nm, no detergent; AID 585, 2007; Potency, µM (series often up to 28.7 µM), for inactives: at the highest dose activity change, negative = inhibition; P00811; further: % of control where 0% means no effect
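AmpC in 20 mM phosphate buffer pH 7.0 was preincubated 15 min at room temperature with compounds. Nitrocefin (800 uM stock) was then added and hydrolysis followed at 480 nm every 20 s for 4 min.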
Starred values were filed as active, the others as inactive; ? = inconclusive; / = no result shown; ! = not active in a repeat; [ ] = another dose, or the depositor's remark. Unless noted, the call rests on the fitted dose curve. Potency means the concentration at half of the fitted maximal effect.

SMILES	AmpC det inh	Anthrax LT inh	Prx2 Sm inh	AmpC inh no det
Oc1ccccc1-c1cc(-c2ccc3c(c2)OCCO3)n[nH]1	12.1%	20µM*	>57	-5.6%
O=C(c1ccccc1)c1ccc2n1CC[C@H]2C(=O)O	-0.6%[12.8 µM]	1.8%[3.58 µM]	>57	-11.2%[12.8 µM]
CS(=O)(=O)Nc1cccc(-c2nc(Nc3ccncc3)c3ccccc3n2)c1	-15.7%	-30.0%	>57	-14.8%
CCCCN(CC)CCNc1c(NC2CCN(C(=O)OCC)CC2)c(=O)c1=O	13.7%	-16.1%	>57	3.98µM*[single pt active]
COc1ccc(-c2csc(N(CC3CCCO3)C(=O)c3cccs3)n2)cc1 (stereo not drawn)	1.9%	-25.6%	>57	27.0%
CCC(=O)Oc1ccc2c(C)cc(=O)oc2c1C	3.1%	?	?	-5.1%
COc1ccc(CNC(=O)c2cc(-c3cccc(OC)c3)on2)cc1	2.5%	?	>57	-9.2%
Cc1ccc(-c2nc(CSCC(=O)N3CCCC3)c(C)o2)cc1	-0.7%	6.9%	>57	66.8%
N#Cc1c(NC(=O)CSc2ncnc3sccc23)oc(-c2ccco2)c1-c1ccco1	11.6%	?	>57	7.94µM*
CC(C)(O)[C@H]1[C@H]2OC(=O)[C@@H]1[C@]1(O)C[C@H]3O[C@]34C(=O)O[C@H]2[C@]14C (tested in a mixture with another compound)	-3.5%	1.6%	>57	5.6%
Cc1noc(C)c1C(=O)N1CCC2(CCCN(C(=O)NC(C)C)C2)CC1	-4.0%	-4.6%	>57	27.3%
O=C(c1ccccc1)[C@H]1[C@H](c2ccccc2[N+](=O)[O-])N1C1CCCCC1 (stereo partly drawn)	0.2%[5.75 µM]	?	>57	-10.1%[5.75 µM]
COc1ccc(NC(=O)N2CC3(CCN(C(=O)c4csnn4)CC3)C2)cc1	0.3%	-2.9%	>57	4.4%
COc1ccc(NC(=O)c2ccc(-c3ccc(-c4noc(C)n4)cc3C)cc2)cc1N1CCN(C)CC1	-5.7%	?	>57	147.4%
O=c1cc(-c2ccccc2)oc2cc(O)c(O)c(O)c12	-3.9%	1.26µM*	>57	7.94µM*
Cn1cc(C(=O)c2ccc(Cl)cc2)cc1-c1nc2ccccc2n1C	18.1%	12.6µM*	>57	35.0%
CCCc1cc(C(=O)Nc2sc(C)c(C)c2C(=O)OCC)no1	21.0%	?	>57	3.98µM*[single pt active]
O=C(NCCN1C(=O)C2C3C=CC(C3)C2C1=O)Nc1ccc(Br)cc1 (stereo not drawn)	13.5%	-13.4%	>57	3.98µM*[single pt active]
C=C1CC[C@@H](O)C/C1=C/C=C1\CCC[C@]2(C)[C@@H]1CC[C@H]2[C@@H](C)CCCC(C)C	-2.9%	?	>57	33.5%
CCc1ccc(C2CC(=O)N3CN(c4ccccc4)CSC3=C2C#N)cc1 (stereo not drawn)	7.1%	-13.0%	>57	20µM*[single pt active]
CC(C)[C@@]1(NC(=O)[C@H]2C[C@H]3c4cccc5[nH]cc(c45)C[C@@H]3N(C)C2)O[C@]2(O)[C@H]3CCCN3C(=O)[C@H](Cc3ccccc3)N2C1=O	0.9%	?	>57	128.0%
N#C/C(=C\c1ccc(O)c(O)c1)C(=O)Nc1ccccc1	-4.8%	25.1µM*	>57	?
COc1ccccc1S(=O)(=O)Cc1ccc(C(=O)NCc2cccnc2)o1	15.0%	-21.0%	>57	3.98µM*[single pt active]
COCCNc1ncnc2ccc(-c3ccccc3C)cc12	6.4%	-8.8%	>57	72.7%
Cc1cc(C)cc(N(CC(=O)N2CCc3ccccc32)S(=O)(=O)c2c(C)noc2C)c1	10.6%	2µM*	>57	3.98µM*[single pt active]
SMILES	AmpC det inh	Anthrax LT inh	Prx2 Sm inh	AmpC inh no det
COc1ccccc1NC(=O)NCCN1C(=O)C2C3C=CC(C3)C2C1=O (stereo not drawn)	10.9%	-1.0%	>57	3.98µM*[single pt active]
COc1ccc(CCNC(=O)CSc2ncnc3c2oc2ccccc23)cc1OC	11.5%	-15.4%	>57	57.9%
Cc1ccc(S(=O)(=O)NCc2ccncc2)cc1	-4.7%	-3.1%	>57	-7.5%
CSc1nc2nc(C)cc(-c3ccccc3)n2n1	-5.6%	5.1%	>57	11.6%
COc1ccc(-n2c(=O)cnc3cnc(N(C)C)nc32)cc1	-1.2%	?	>57	16.1%
NC(N)=[N+]1CCc2ccccc2C1	1.9%	3.2%	>57	7.7%
CN(C)CCO[C@](C)(c1ccccc1)c1ccccn1	-2.1%[12.8 µM]	-0.6%[3.58 µM]	>57	0.7%[12.8 µM]
O=C(NCc1cccs1)c1cc2c(s1)-c1ccccc1OC2	10.5%	?	>57	15.8µM*
CN1CCN(CCCN2c3ccccc3Sc3ccc(C(F)(F)F)cc32)CC1	0.1%[5.75 µM]	10µM*!	>57	29.3%[5.75 µM]
CCOC(=O)N1CCC(NC(=O)c2ccc3snnc3c2)CC1	13.5%	0.9%	>57	3.98µM*[single pt active]
Cc1cc(C(=O)NCCN2CCCCC2C)n(-c2ccccc2)n1 (stereo not drawn)	5.1%	-4.1%	>57	-14.1%
CC(=O)Nc1nc(-c2cccs2)cs1	-5.2%	3.7%	>57	-3.8%
CSc1nc2ccccc2n1CC(=O)Nc1ccccc1	4.4%	15.8µM*	/	5.5%
CCN(CC)c1ccc(NC(=O)CC2Oc3ccccc3NC2=O)c(C)c1 (stereo not drawn)	11.5%	?	>57	3.98µM*[single pt active]
Cc1ccc(S(=O)(=O)N(CC(O)CN2CCCCC2)c2ccccc2)cc1 (stereo not drawn)	11.7%	8.1%	>57	3.98µM*[single pt active]
CN(C)C(=O)c1ccc(-c2ccc3ncnc(N(C)Cc4ccco4)c3c2)cc1	8.3%	-12.7%	>57	50.9%
C/C(=N\O)c1ccc2c3c([nH]c2c1)CCCC3	4.0%	10µM*	/	-9.3%
O=c1c2ccccc2oc2cc(O)c([C@@H]3COC[C@@H](CO)[C@@H](O)[C@@H](O)[C@H]3O)c(O)c12	1.2%	?	>57	-7.6%
Cc1cnc(CNc2cc(-c3cccc(C#N)c3)ncn2)cn1	-0.4%	2.7%	>57	0.7%
O=C(Nc1nc(-c2cccs2)cs1)c1ccc(Cl)s1	12.3%	10µM*	>57	?
COc1ccc(CCNC(=O)C2(C)CCC(=O)N2Cc2ccc3c(c2)OCO3)cc1OC (stereo not drawn)	11.5%	-0.9%	>57	3.98µM*[single pt active]
